A selection: hits, their analogues and other compounds. The true share with any hit is near 19%.
TDP1 cell CPT: growth inhibition of DT40 Tdp1-/-;hTDP1 cells with camptothecin (screen for TDP1 inhibitors) | chicken DT40 Tdp1-/-;hTDP1 cells + 20 nM CPT, ATP luminescence, 48 h | Potency, µM (top dose mostly 46.2 µM), for inactives: top-dose activity change, negative = growth inhibition, hits mostly inhibitors | 420,000 compounds, 12% hits; further: nearly all actives have a fitted effect of over 55% in size
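Chicken DT40 Tdp1-/- cells stably complemented with human TDP1 were seeded at 400 cells/well in medium containing 20 nM camptothecin, exposed to pin-transferred compounds, and grown at 37 °C for at least 48 hr. Viability was read as ATP luminescence.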
HT1080NT lethal: kills 2HG-producing HT-1080-NT fibrosarcoma cells; HT-1080-NT fibrosarcoma viability, CellTiter-Glo ATP luminescence, 48 h; Potency, µM (highest dose often 46.1 µM), for the others: top-dose activity, negative = less viability, usual class: cytotoxic; 360,000 compounds, 1.6% hits;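 further: NT is the 2HG producing partner of a matched IDH1 knockdown line; 0% = DMSO-treated cells and -100% = media-only wells without cells; nearly all actives have a fitted effect of over 55% in size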
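HT-1080-NT fibrosarcoma cells (2HG-overproducing), 750 cells/well in RPMI with 5% FBS, dosed after 2 h and incubated 48 h at 37C. CellTiter-Glo luminescence normalized to DMSO and no-cell wells; concentration-response curves fitted and classed.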
HT1080 IDH1KD tx: toxicity to HT-1080 IDH1 knockdown cells (counter line); HT-1080 IDH1 knockdown viability, ATP luminescence, 48 h; Potency, µM (series often up to 46.1 µM), for the others: at the top dose activity, negative = toxicity, actives largely listed as cytotoxic; 360,000 compounds, 2% hits; AID 686971;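 further: 0% = DMSO wells and -100% = cell-free medium wells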
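After a 2 h attachment period, IDH1KD HT-1080 cells took pin-transferred compound for 48 h at 37 °C; ATP-based luminescence after 10 min room-temperature reagent incubation reported viability.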
KB-3-1 tox: kills parental KB-3-1 adenocarcinoma cells. Potency, µM (series often up to 46.1 µM), actives largely listed as cytotoxic. KB-3-1 viability, CellTiter-Glo ATP luminescence, 72 h. 400,000 compounds, 1.4% hits; further: nearly all actives have a fitted effect of over 60% in size
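Parental KB-3-1 viability, qHTS format: 72 h compound exposure, 37 °C; CellTiter-Glo; media-only wells and DMSO plates as controls; concentration-effect fits on corrected data.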
KB-V1 cytotox: kills drug-selected multidrug resistant KB-V1 cells; KB-V1 MDR cells viability, CellTiter-Glo, 72 h; Potency, µM (doses to about 46.1 µM), actives largely listed as cytotoxic; 400,000 compounds, 3.4% hits; further: nearly all actives have a fitted effect of over 60% in size
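qHTS viability screen in drug-selected KB-V1 MDR cells: 72 h compound treatment at 37 degrees C, ATP luminescence end point.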
DT40 TDP1 no CPT: qHTS for Inhibitors of human tyrosyl-DNA phosphodiesterase 1 (TDP1): qHTS in cells in absence of CPT; DT40 Tdp1-/- hTDP1 cells, no CPT, ATP luminescence, 48 h; Potency, µM (highest dose often 46.2 µM), without a hit: at the top dose activity change, negative = growth inhibition, usual class: inhibitors; 420,000 compounds, 15% hits; further: nearly all actives have a fitted effect of over 55% in size
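No-CPT arm: Tdp1-/-;hTDP1 DT40 cells (400/well) plus compounds, incubated ≥48 hr at 37 °C. Readout CellTiter-Glo luminescence.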
An asterisk follows results filed as active; i = inactive; ? = inconclusive; / = no result given; [ ] = another dose, or the depositor's remark. The call rests on the fitted dose curve; in most records, active means well fitted curve in the direction sought with a large enough effect; inconclusive means small, poorly fitted or top-dose-only effect, or another doubt; inactive means no such curve, though single readings can be large; an effect the other way counts as inactive or inconclusive. Unless noted, on the % scale 0 is the no-effect control and ±100 the full control effect; potency means the concentration at half of the fitted maximal effect.

SMILES | TDP1 cell CPT | HT1080NT lethal | HT1080 IDH1KD tx | KB-3-1 tox | KB-V1 cytotox | DT40 TDP1 no CPT
CCOc1ccc(C2=CC(c3cc(Br)ccc3F)n3ncnc3N2)cc1Cl (configuration not stated) | 15µM* | / | / | i | i | 18µM*
COc1ccccc1C(=O)Nc1ccnn1C1CCN(C/C=C/c2ccc(F)cc2)CC1 | ? | ? | ? | i | ? | ?
CC(C)OCC(O)CS(=O)Cc1ccccc1 (configuration not stated) | -3% | 0% | 14% | i | i | -4%
CCSc1nnc(-c2sc3nnc(-c4ccccc4)c(-c4ccccc4)c3c2N)o1 | 13µM* | 27% | 16% | i | i | 23µM*
CC(=O)c1cccc(-c2ccnc3c2CC(C(=O)NCc2ccc(F)c(F)c2)O3)c1 (configuration not stated) | 4.1µM* | ? | ? | 5.2µM* | ? | 4.1µM*
COc1ccc(N(C(C)C(=O)N2CCC(Cc3ccccc3)CC2)S(C)(=O)=O)cc1 (configuration not stated) | 6.5µM* | -2% | -22% | ? | 3.7µM* | 8.2µM*
Cc1nc2cc(NC(=O)[C@@H]3C[C@@H](Sc4ccccn4)CN3Cc3ccc4c(c3)OCCO4)ccc2s1 | 8%[9.04 µM] | / | / | / | / | -9%
COc1cccc(-c2oc3c(c2C(=O)OCCN2CCCCC2)C(O)CCC3)c1 (configuration not stated) | ? | -3% | -8% | i | ? | ?
CC1=CC(C)(C)NC(=S)N1c1ccc([N+](=O)[O-])cc1 | 29µM* | -27% | ? | i | i | 21µM*
COc1ccc(NC(=O)N(C)C[C@@H]2OCc3cn(nn3)CCCC(=O)N([C@H](C)CO)C[C@H]2C)cc1 | -3% | 3% | 5% | i | i | -16%
Cc1nnc(SCC(=O)N2CCc3ccccc3C2)n1-c1ccccc1 | -8% | -3% | 1% | i | i | -18%
Cc1ccc(C(C)C)c(OCC(=O)Nc2ccc3c(c2)nc(CCN2CCCCC2)n3C)c1 | ? | 21µM* | 16µM* | i | ? | ?
CCC(C)NCCOCCOc1cc(C)c(Cl)c(C)c1 (configuration not stated) | 26µM* | 21µM* | 21µM* | ? | ? | 15µM*
Cc1ccccc1OCC(=O)Nc1ccc(N2CCN(C)CC2)c(Cl)c1 | ? | ? | ? | i | i | 15µM*
O=C(c1nn(Cc2ccccc2)c(=O)c2ccccc12)N1CCc2ccccc2C1 | -27% | 4% | -1% | i | ? | 16µM*
Cc1cccc(-n2cc(CN3CCCN(C=O)CC3)c(-c3cccc(F)c3)n2)c1 | ? | 18% | -8% | i | ? | ?
O=C(N/N=C/c1c(F)cccc1Cl)c1ccc(Cn2cc(Br)cn2)o1 | -9% | -13% | -7% | i | i | -8%
CO/N=C\CC(=O)Nc1ccc(Cl)c(Cl)c1 | ? | 8.2µM* | 6.5µM* | 7.3µM* | ? | ?
Cc1nn(-c2ccccc2)c(C)c1C(=O)OCC(=O)c1c(N)n(CC(C)C)c(=O)n(C)c1=O | 21µM* | -17% | -22% | ? | i | 18µM*
CCCn1c(CNC(=O)c2ccccc2)nc2ccccc21 | -10% | 11% | 10% | i | 23µM* | -2%
COc1ccc(OC)c(NC(=O)Cn2cnc3c(cnn3-c3ccccc3)c2=O)c1 | -11% | -6% | -1% | i | i | -19%
CCN1/C(=C/c2ccc3cc(C)ccc3[n+]2CC)Sc2cc(C)ccc21 | 0.29µM* | 16µM* | 23µM* | ? | i | 0.013µM*
CN(C)N=Nc1nc2c(c(=O)n(C)c(=O)n2C)n1CC1CO1 (configuration not stated) | 3.7µM* | ? | ? | ? | i | 15µM*
CC(C)N(C)c1ncnc2c1ncn2[C@H]1CN(Cc2ccc(-c3ccccc3)cc2)C[C@@H](CO)O1 | 7.3µM* | 23µM* | ? | i | i | 6.5µM*
Cc1cc(C)cc(N(C(=O)CCC(=O)Nc2cc(C)on2)C(C(=O)NC2CCCC2)c2ccco2)c1 (configuration not stated) | ? | -2% | -3% | i | i | 21µM*
SMILES | TDP1 cell CPT | HT1080NT lethal | HT1080 IDH1KD tx | KB-3-1 tox | KB-V1 cytotox | DT40 TDP1 no CPT
O=C(Nc1ccc(-c2nc3c(ccc4ccccc43)o2)cc1)c1ccco1 | ? | 10µM* | 10µM* | i | i | 18µM*
CCNc1nc(CC)nc2c1oc1ccccc12 | -14% | 12% | -20% | i | ? | -19%
CC1CCN(c2nn3c(=O)c(C(=O)NCc4ccc(Cl)cc4)cnc3s2)CC1 | -6% | / | / | i | i | 4%
CC(C)n1nnnc1SCC(=O)N1CCN(Cc2ccc3c(c2)OCCO3)CC1 | -2% | 2% | -5% | i | i | -9%
NC(=O)SCC(=O)Nc1ccc(Cl)cc1 | 21µM* | ? | ? | ? | i | ?
CCn1c(=O)c2sccc2n2c(CCCC(=O)N3CCN(c4cc(Cl)ccc4C)CC3)nnc12 | 12µM* | / | / | / | / | 8.2µM*
CC(=O)c1cccc(NC(=O)CCn2c(=S)oc3ccccc32)c1 | 5% | -30% | 5% | i | i | -7%
COc1ccccc1NC(=S)N1CCC(c2nc3ccccc3o2)CC1 | -17% | 0% | 6% | i | i | ?
COc1ccc(-c2nnc(-c3cc(OC)c(OC)c(OC)c3)o2)cc1OC | 15µM* | -4% | 0% | i | ? | 15µM*
CCOC(=O)C1=C(NC#N)OC(C)=C(C)C1c1ccc(O)cc1 (configuration not stated) | 23µM* | 2% | -1% | i | i | 21µM*

Source: PubChem (National Center for Advancing Translational Sciences (NCATS))
